Consider nine compounds from PubChem BioAssay (Tox21).

Inconclusive results are not listed. Activity calls are given as the source filed them. Unless noted, calls come from the whole dose curve; as a rule, active = well fitted curve in the direction sought with a large enough effect in the repeat runs; inconclusive = weak or mixed curves; inactive = no such curve, though single readings can be large; an effect the other way counts as inactive or inconclusive.

The nature of assay [1]: qHTS assay to identify aromatase inhibitors - cell viability counter screen (AID 743084;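 note: cells stimulated with testosterone during compound exposure; nearly all actives have a fitted effect of over 55% in size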; note: potency is the fitted concentration of half-maximal effect). (qHTS replaces the single test concentration by a dilution series.)
Assay [2] addresses Aryl hydrocarbon receptor (Homo sapiens) (UniProt P35869). In words: qHTS assay to identify small molecule that activate the aryl hydrocarbon receptor (AhR) signaling pathway (AID 743085).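 For activation: HG2L7.5c1 human HepG2 liver cells with stably integrated DRE-driven firefly reporter; series mostly up to about 70 µM.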 Note: nearly all actives have a fitted effect of over 15% in size. Note: potency is the fitted concentration of half-maximal effect. Put shortly: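 24 h compound exposure, 37C, HepG2-derived HG2L7.5c1 cells with DRE-responsive luciferase. Readouts: fluorescence viability, then luminescence at room temperature after 30 min.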

Assay [3] in a line: qHTS assay to identify small molecule that activate the aryl hydrocarbon receptor (AhR) signaling pathway - cell viability counter screen (AID 743086). Note: nearly all actives have a fitted effect of over 45% in size. Note: potency is the fitted concentration of half-maximal effect. Put shortly:
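HepG2-AhR-luc (HG2L7.5c1) cells, 4000/well, treated 24 h at 37 C with compound; viability measured as CellTiter-Fluor fluorescence after 30 min in the same wells as the luciferase read.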

For assay [4], the target named is Peroxisome proliferator-activated receptor gamma (Homo sapiens) (UniProt P37231). Description: qHTS assay to identify small molecule agonists of the peroxisome proliferator-activated receptor gamma (PPARg) signaling pathway (AID 743094; active = well fitted activation curve with a large enough effect in the signal ratio in the repeat runs, not every such curve was filed as active; the % refers to the signal ratio). In a few lines: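 Following 5 h plating at 37C, PPARg-bla HEK293H cells receive compound or DMSO for 17 h; fluorescence intensity is recorded after LiveBLAzer B/G loading for 1 h at room temperature.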

The target is the same in assay [5]. Description: qHTS assay to identify small molecule antagonists of the peroxisome proliferator-activated receptor gamma (PPARg) signaling pathway (AID 743191; calls by dose curve; note: series mostly up to about 63 µM; nearly all actives have a fitted effect of over 30% in size). In a few lines: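 GeneBLAzer PPARg UAS-bla HEK293H cells, 5 h post-plating, exposed to compounds 17 h at 37C. LiveBLAzer B/G FRET substrate added for 1 h at room temperature; beta-lactamase reporter read by fluorescence intensity.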

Assay [6] is described as follows: qHTS assay to identify small molecule antagonists of the peroxisome proliferator-activated receptor gamma (PPARg) signaling pathway - cell viability counter screen (AID 743194). Note: nearly all actives have a fitted effect of over 55% in size. Note: potency is the fitted concentration of half-maximal effect. Put shortly: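 Cytotoxicity counter screen in PPARg-bla HEK293H cells, same wells as reporter assay. Compounds plus 50 nM rosiglitazone (final) for 17 h at 37 C, then viability read by CellTiter-Glo luminescence.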

Assay [7] in a line: qHTS assay for small molecule agonists of the antioxidant response element (ARE) signaling pathway (AID 743202; active = well fitted activation curve with a large enough effect in the signal ratio in the repeat runs, not every such curve was filed as active; the % refers to the signal ratio; note: potency is the fitted concentration of half-maximal effect). In a few lines: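 Agonist mode reporter screen: HepG2 cells with ARE-controlled beta-lactamase are incubated with test compounds for 16 h at 37 C, and beta-lactamase activity is measured as fluorescence of cleaved B/G FRET substrate.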
Assay [8] in a line: qHTS assay for small molecule agonists of the antioxidant response element (ARE) signaling pathway - cell viability counter screen (AID 743203; calls by dose curve; note: nearly all actives have a fitted effect of over 55% in size). In a few lines: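 Compounds in DMSO were pinned onto ARE-bla HepG2 cells plated 5 hrs earlier at 2,000 cells/well. Sixteen hours later at 37C/5% CO2, CellTiter-Glo was added and luminescence measured after 30 min at room temperature.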

The nature of assay [9]: qHTS assay for small molecule activators of the heat shock response signaling pathway - cell viability counter screen (AID 743209). Note: nearly all actives have a fitted effect of over 50% in size. In a few lines: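 Counter screen for cytotoxicity in HeLa HSE-bla reporter cells. Treatment was 5 h at 37 C; viability was detected by luminescent ATP assay (CellTiter-Glo) in the same wells as the beta-lactamase read.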
Assay [10] is described as follows: qHTS assay for small molecule activators of the heat shock response signaling pathway (AID 743210; active = well fitted activation curve with a large enough effect in the signal ratio in the repeat runs, with a control signal flat, not every such curve was filed as active; the % refers to the signal ratio;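 note: HeLa cells with beta-lactamase reporter driven by heat shock elements; series mostly up to about 63 µM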). In a few lines:
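Quantitative high-throughput format using an engineered HeLa line in which heat shock response elements drive beta-lactamase; after 5 h with compound, cells received a B/G FRET substrate and fluorescence was read.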

Assay [11] in a line: qHTS assay to identify small molecule agonists of the peroxisome proliferator-activated receptor delta (PPARd) signaling pathway - cell viability counter screen (AID 743211). Note: nearly all actives have a fitted effect of over 55% in size. Note: potency is the fitted concentration of half-maximal effect. In a few lines:
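Luminescent ATP viability assay (CellTiter-Glo, 30 min RT) in UAS-bla HEK293H cells carrying the PPAR delta reporter construct, 3000 cells/well, after a 17 h compound treatment at 37 C.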

Assay [12] has as its target Peroxisome proliferator-activated receptor delta (Homo sapiens) (UniProt Q03181). Description: qHTS assay to identify small molecule agonists of the peroxisome proliferator-activated receptor delta (PPARd) signaling pathway (AID 743212; calls by dose curve). In a few lines:
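Quantitative high-throughput agonist screen in a HEK293H beta-lactamase reporter line under UAS control. Compounds in DMSO, at 37 C. Fluorescence read after 2 h with FRET substrate at room temperature.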

A short description of assay [13]: qHTS assay to identify small molecule antagonists of the peroxisome proliferator-activated receptor delta (PPARd) signaling pathway - cell viability counter screen (AID 743213). Note: nearly all actives have a fitted effect of over 50% in size. Note: potency is the fitted concentration of half-maximal effect. In a few lines: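 In this counter screen, HEK293H cells carrying a UAS-beta-lactamase reporter are co-treated with test compounds and 300 nM L165041 (final) for 17 h at 37 C; cell viability is quantified by CellTiter-Glo luminescence.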

Assay [14] concerns the target Peroxisome proliferator-activated receptor delta (Homo sapiens) (UniProt Q03181). Description: qHTS assay to identify small molecule antagonists of the peroxisome proliferator-activated receptor delta (PPARd) signaling pathway (AID 743215; active = well fitted inhibition curve with a large enough effect in the signal ratio in the repeat runs, not every such curve was filed as active; the % refers to the signal ratio;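 note: cells stimulated with agonist L165041 at 300 nM final during compound exposure; series mostly up to about 62 µM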). In a few lines: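 With L165041 present at 300 nM final, compounds were incubated 17 h at 37 C on PPARd UAS-bla HEK293H cells. A FRET-based beta-lactamase substrate was then applied for 2 h at room temperature and fluorescence intensity recorded.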

Assay [15] is described as follows: qHTS assay to identify small molecule antagonists of the farnesoid-X-receptor (FXR) signaling pathway - cell viability counter screen (AID 743221; active = well fitted cell-killing curve with a large enough effect in the repeat runs, not every such curve was filed as active; note: nearly all actives have a fitted effect of over 50% in size; note: potency is the fitted concentration of half-maximal effect). In a few lines: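 In GeneBLAzer FXR-UAS-bla HEK 293T cells stimulated with 50 uM chenodeoxycholic acid (final), compounds acted for 16 h at 37 C. Viability was assessed afterwards by CellTiter-Glo luminescence.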
The target of assay [16] is Vitamin D3 receptor (Homo sapiens) (UniProt P11473). Description: qHTS assay to identify small molecule agonists of the vitamin D receptor (VDR) signaling pathway (AID 743222; calls by dose curve). Put shortly:
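VDR-bla cells were seeded, left 4 h, treated with compounds in DMSO for 16 h, incubated 2 h at RT with B/G FRET substrate, and read for fluorescence.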

For assay [17] the target is unchanged. In words: qHTS assay to identify small molecule antagonists of the vitamin D receptor (VDR) signaling pathway (AID 743223; active = well fitted inhibition curve with a large enough effect in the signal ratio in the repeat runs, not every such curve was filed as active; the % refers to the signal ratio). Put shortly: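 Agonist 1alpha,25-dihydroxyvitamin D3 (3 nM in well) was added with each compound to VDR-bla cells preincubated 4 h. Cells stood 16 h at 37C, then FRET substrate 2 h at room temperature; fluorescence intensity recorded.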

Assay [18] has as its target Bile acid receptor (Homo sapiens) (UniProt Q96RI1). In words: qHTS assay to identify small molecule antagonists of the farnesoid-X-receptor (FXR) signaling pathway (AID 743217; active = well fitted inhibition curve with a large enough effect in the signal ratio in the repeat runs, not every such curve was filed as active; the % refers to the signal ratio). In a few lines:
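In this cell-based antagonist screen, inhibition of CDCA-driven (50 uM final) UAS-beta-lactamase expression in HEK 293T cells was measured by FRET fluorescence following 16 h compound exposure at 37 °C.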

Assay [19] shares this target. In words: qHTS assay to identify small molecule agonists of the farnesoid-X-receptor (FXR) signaling pathway (AID 743220; active = well fitted activation curve with a large enough effect in the signal ratio in the repeat runs, not every such curve was filed as active; the % refers to the signal ratio). In a few lines:
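Beta-lactamase reporter under UAS control in GeneBLAzer FXR HEK 293T cells (5000/well) measured with LiveBLAzer FRET substrate after 2 h at room temperature. Compound exposure lasted 16 h at 37C.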

The nature of assay [20]: qHTS assay to identify small molecule agonists of the farnesoid-X-receptor (FXR) signaling pathway - cell viability counter screen (AID 743218). Note: nearly all actives have a fitted effect of over 45% in size. Put shortly:
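After 16 h at 37 C with test compounds, FXR-bla HEK 293T cells were given LiveBLAzer B/G substrate for 2 h at RT and then CellTiter-Glo; luminescence was taken after 30 min.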

Sequence of Peroxisome proliferator-activated receptor gamma (Homo sapiens) (P37231 whole entry, looked up): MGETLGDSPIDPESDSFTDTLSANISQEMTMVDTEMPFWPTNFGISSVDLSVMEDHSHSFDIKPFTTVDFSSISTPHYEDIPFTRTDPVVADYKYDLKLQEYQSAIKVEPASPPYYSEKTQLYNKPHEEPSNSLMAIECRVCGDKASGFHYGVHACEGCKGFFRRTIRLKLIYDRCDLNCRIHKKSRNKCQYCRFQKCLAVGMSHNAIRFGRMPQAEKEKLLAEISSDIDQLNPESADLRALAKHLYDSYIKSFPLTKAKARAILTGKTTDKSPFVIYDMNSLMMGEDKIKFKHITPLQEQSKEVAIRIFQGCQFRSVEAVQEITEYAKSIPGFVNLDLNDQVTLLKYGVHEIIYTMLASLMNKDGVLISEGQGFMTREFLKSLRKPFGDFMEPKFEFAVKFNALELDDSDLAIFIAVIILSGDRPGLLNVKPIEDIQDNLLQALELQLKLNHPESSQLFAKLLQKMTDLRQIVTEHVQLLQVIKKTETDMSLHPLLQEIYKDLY
Sequence of Vitamin D3 receptor (Homo sapiens) (P11473 whole entry, looked up): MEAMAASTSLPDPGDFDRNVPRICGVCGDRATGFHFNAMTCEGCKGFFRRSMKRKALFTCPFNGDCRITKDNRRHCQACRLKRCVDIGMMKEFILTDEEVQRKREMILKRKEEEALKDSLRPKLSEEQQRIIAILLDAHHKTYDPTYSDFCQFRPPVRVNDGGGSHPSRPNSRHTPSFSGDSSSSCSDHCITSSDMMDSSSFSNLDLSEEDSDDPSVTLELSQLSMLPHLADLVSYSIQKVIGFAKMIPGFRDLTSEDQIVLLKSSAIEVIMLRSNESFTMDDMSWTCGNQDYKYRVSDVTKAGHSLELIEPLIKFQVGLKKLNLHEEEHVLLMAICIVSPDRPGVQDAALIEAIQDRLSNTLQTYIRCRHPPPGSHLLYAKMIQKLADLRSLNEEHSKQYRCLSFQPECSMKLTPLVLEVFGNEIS
Sequence of Bile acid receptor (Homo sapiens) (Q96RI1 whole entry, looked up): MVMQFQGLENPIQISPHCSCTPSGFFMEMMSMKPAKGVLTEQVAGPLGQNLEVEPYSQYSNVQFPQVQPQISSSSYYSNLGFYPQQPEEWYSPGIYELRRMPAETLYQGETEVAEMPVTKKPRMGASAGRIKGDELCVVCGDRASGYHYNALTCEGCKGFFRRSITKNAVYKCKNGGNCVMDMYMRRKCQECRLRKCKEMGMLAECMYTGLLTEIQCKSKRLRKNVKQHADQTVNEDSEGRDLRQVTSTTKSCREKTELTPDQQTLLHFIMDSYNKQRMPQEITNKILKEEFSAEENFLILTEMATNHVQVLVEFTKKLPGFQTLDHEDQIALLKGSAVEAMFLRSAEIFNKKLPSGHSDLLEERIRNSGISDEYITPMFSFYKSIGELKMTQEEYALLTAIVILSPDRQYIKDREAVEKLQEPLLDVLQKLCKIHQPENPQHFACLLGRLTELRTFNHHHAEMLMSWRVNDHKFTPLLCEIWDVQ
Sequence of Peroxisome proliferator-activated receptor delta (Homo sapiens) (Q03181 whole entry, looked up): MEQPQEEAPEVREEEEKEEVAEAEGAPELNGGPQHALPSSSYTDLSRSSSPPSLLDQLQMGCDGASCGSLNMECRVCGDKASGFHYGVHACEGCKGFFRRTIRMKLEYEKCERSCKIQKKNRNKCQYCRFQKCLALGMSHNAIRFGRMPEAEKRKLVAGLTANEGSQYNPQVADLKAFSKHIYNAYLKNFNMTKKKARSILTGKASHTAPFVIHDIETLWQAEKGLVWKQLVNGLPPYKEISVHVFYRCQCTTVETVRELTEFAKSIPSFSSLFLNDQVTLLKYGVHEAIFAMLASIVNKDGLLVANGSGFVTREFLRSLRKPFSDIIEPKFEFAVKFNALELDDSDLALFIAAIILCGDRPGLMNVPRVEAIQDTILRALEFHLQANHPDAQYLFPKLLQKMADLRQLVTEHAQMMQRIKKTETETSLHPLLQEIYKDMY
Sequence of Aryl hydrocarbon receptor (Homo sapiens) (P35869 whole entry, looked up): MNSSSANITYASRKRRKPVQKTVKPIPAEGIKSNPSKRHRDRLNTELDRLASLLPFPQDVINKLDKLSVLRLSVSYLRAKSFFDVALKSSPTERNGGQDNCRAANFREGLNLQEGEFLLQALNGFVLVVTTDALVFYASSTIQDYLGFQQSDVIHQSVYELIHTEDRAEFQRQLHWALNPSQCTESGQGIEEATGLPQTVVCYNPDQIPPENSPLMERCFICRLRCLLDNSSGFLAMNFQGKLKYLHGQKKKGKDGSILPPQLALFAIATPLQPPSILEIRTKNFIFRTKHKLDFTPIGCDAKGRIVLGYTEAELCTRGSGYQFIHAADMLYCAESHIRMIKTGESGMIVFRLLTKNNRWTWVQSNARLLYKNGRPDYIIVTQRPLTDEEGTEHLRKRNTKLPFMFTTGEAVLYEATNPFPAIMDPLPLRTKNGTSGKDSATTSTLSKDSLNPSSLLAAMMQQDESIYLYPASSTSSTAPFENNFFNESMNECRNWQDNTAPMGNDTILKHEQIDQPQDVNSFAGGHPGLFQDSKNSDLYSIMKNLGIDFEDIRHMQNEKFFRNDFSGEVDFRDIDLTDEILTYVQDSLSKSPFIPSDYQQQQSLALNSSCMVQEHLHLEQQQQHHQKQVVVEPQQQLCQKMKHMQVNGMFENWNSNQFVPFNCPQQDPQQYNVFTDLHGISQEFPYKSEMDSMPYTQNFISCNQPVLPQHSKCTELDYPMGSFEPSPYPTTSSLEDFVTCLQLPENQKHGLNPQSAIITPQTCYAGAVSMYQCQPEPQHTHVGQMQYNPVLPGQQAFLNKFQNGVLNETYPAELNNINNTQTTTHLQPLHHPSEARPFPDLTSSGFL

With `C=C(C)C(=O)OCCC[Si](Cl)(Cl)Cl`, the Potency entry in assay [1], in [2], in [3], in [4], in assay [5] and in [6] was “inactive” in each case. Further, the Potency result in assay [7], in assay [8], in [9], in assay [10], in assay [11] and in assay [13] was “inactive” in each case. The Potency result in assay [14], in assay [15], in [16] and in assay [17] was “inactive” in each case. Further, in assay [12], the result was inactive.

As for `COC(=O)CC(C)CCC=C(C)C` (centres undefined), the Potency entry in [1], in [2], in assay [3], in assay [4], in assay [5] and in assay [6] was “inactive” in each case. The Potency result in assay [8], in assay [11], in assay [18], in assay [15], in assay [16] and in [17] was “inactive” in each case. Also, the result in assay [12] was inactive.

As for `CC(=O)Oc1ccc(C2(c3ccc(OC(C)=O)cc3)Oc3ccccc3NC2=O)cc1`, the Potency result in [1], in [2], in assay [3], in assay [4], in assay [6] and in assay [8] was “inactive” throughout. The Potency entry in [9], in assay [10], in [11], in [19] and in assay [15] was “inactive” throughout. Moreover, in [12], the call was inactive.

For the compound `CCOC(=O)COc1ccc(C)cc1`, the Potency entry in assay [1], in assay [2], in assay [3], in assay [4], in [6] and in assay [8] was “inactive” each time. Further, the Potency result in [11], in [13], in assay [18], in [19], in [15] and in assay [17] was “inactive” in each case.

For `CCCCCCCCCCCC(=O)N(CC)CC`, the Potency entry in assay [1], in assay [2], in [3], in assay [4], in assay [6] and in assay [7] was “inactive” throughout. The Potency entry in assay [8], in assay [9], in [10], in [11], in assay [13] and in assay [14] was “inactive” in each case. Moreover, the Potency entry in [18], in assay [19], in [15], in assay [16] and in assay [17] was “inactive” in each case. Further, the call in assay [12] was inactive.

Take `CCN(CC)c1ccc(N)cc1`: the Potency in assay [1] is 31.5 µM (active); in assay [2], 25 µM (active); in [3] it was 56 µM (active); in [7], 12.5 µM (active); in assay [11] it was 44.8 µM (active); in assay [13], 31.7 µM (active). Besides, the Potency result in assay [4], in [5], in assay [6] and in assay [18] was “inactive” in each case.

Turning to `Cc1cccc(C)c1NC(=O)CN1CCN(CCCC(c2ccc(F)cc2)c2ccc(F)cc2)CC1`, the Potency entry in assay [1], in assay [2], in assay [4] and in [19] was “inactive” each time. Further, the Potency in assay [3] was 11.4 µM (active); in assay [6], 26.6 µM (active); in assay [11], 18.8 µM (active); in assay [13] it was 21.1 µM (active); in assay [15] it was 29.8 µM (active).

As for `CC1CCCNC1` (centres undefined), the Potency entry in assay [1], in assay [2], in assay [3], in assay [4], in assay [5] and in assay [6] was “inactive” each time. For the same compound, the Potency result in assay [7], in [8], in [20] and in assay [15] was “inactive” throughout.

Regarding `COC(=O)CC#N`, the Potency entry in assay [1], in assay [2], in assay [3], in assay [4], in assay [5] and in [6] was “inactive” throughout. Further, the Potency result in assay [7], in assay [8], in assay [9], in assay [10], in assay [11] and in [13] was “inactive” each time. Moreover, the Potency entry in assay [15] is “inactive”.
